# Screening results (PubChem)
# IL-1B inflam inh: inflammasome signaling inhibition, IL-1 beta readout; THP-1 LPS/ATP IL-1B secretion, AlphaLISA, 16 h; hits give low values; activity change, % at 57.5 µM; 360,000 compounds, 4.7% hits; AID 743279; in the data active = activity change below about -50%; inconclusive = mostly about -30% to -49%
#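 Secreted IL-1B measured by AlphaLISA bead assay after 16 h compound exposure of THP-1 cells; compounds (final up to 57.5 uM) added 1 h before LPS (250 ng/mL) and ATP (1.25 mM) stimulation; lower signal means less secretion.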
# CtBP-E1A inh: inhibitors of CtBP/E1A interaction; AlphaScreen GST-E1A/His-CtBP binding, 1536-well; hits give low values; activity change, % (test concentration not listed); 340,000 compounds, 0.49% hits; in the data active = activity change below about -65%; inconclusive = mostly about -30% to -63%
#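 Steps: dispense buffer (Tris pH 8.0, NaCl 300 mM, TCEP 1 mM, BSA, Tween 20); add 5X protein mix (GST-E1A, His-CtBP, 125 nM each); pin 23 nL compound; 2 h at 37 °C, dark; add 5X beads (50 ug/mL); 1 h; read.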
# TDP1 inh: TDP1 (human) enzyme inhibition; recombinant TDP1, AlphaScreen DNA substrate cleavage; Potency, µM (highest dose often 130 µM), without a hit: at the top dose activity change, negative = inhibition, most hits filed as inhibitors; 350,000 compounds, 0.28% hits; Q9NUW8; also: potency is read from the fitted curve at half-maximal effect; nearly all actives have a fitted effect of over 40% in size
#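 Here, a 5' biotin and 3' phosphotyrosine-FITC DNA oligonucleotide reports Tdp1 activity: intact substrate bridges AlphaScreen beads, while cleavage leaves a 3' phosphate and drops signal. All incubations at room temperature.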
# TDP1 cell noCPT: qHTS for Inhibitors of human tyrosyl-DNA phosphodiesterase 1 (TDP1): qHTS in cells in absence of CPT; DT40 Tdp1-/- hTDP1 cells, no CPT, ATP luminescence, 48 h; Potency, µM (top dose mostly 46.2 µM), for inactives: top-dose activity change, negative = growth inhibition, actives largely listed as inhibitors; 420,000 compounds, 15% hits; AID 686978, 2013; also: potency is read from the fitted curve at half-maximal effect; nearly all actives have a fitted effect of over 55% in size
#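 Luminescent ATP content (CellTiter-Glo) served as the growth readout. Knockout chicken DT40 cells expressing human TDP1 were exposed to compounds without camptothecin for a minimum 48 hr at 37 °C.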
# TDP1 cell CPT: DT40-hTDP1 cell growth loss with CPT. chicken DT40 Tdp1-/-;hTDP1 cells + 20 nM CPT, ATP luminescence, 48 h. Potency, µM (series often up to 46.2 µM), without a hit: at the top dose activity change, negative = growth inhibition, actives largely listed as inhibitors. 420,000 compounds, 12% hits. AID 686979; also: potency is read from the fitted curve at half-maximal effect; nearly all actives have a fitted effect of over 55% in size
#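 Chicken DT40 Tdp1-/- cells stably complemented with human TDP1 were seeded at 400 cells/well in medium containing 20 nM camptothecin, exposed to pin-transferred compounds, and grown at 37 °C for at least 48 hr. Viability was read as ATP luminescence.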
# Six1-Eya2 blk: blocks human Six1 binding to Eya2 | AlphaScreen GST-Six1/His-Eya2 binding, biochemical; hits give low values | 360,000 compounds, 0.56% hits | activity change, % (concentration not given with the values); in the data active = activity change below about -65%; inconclusive = mostly about -30% to -63%
# Target sequence (O00167 whole entry, looked up): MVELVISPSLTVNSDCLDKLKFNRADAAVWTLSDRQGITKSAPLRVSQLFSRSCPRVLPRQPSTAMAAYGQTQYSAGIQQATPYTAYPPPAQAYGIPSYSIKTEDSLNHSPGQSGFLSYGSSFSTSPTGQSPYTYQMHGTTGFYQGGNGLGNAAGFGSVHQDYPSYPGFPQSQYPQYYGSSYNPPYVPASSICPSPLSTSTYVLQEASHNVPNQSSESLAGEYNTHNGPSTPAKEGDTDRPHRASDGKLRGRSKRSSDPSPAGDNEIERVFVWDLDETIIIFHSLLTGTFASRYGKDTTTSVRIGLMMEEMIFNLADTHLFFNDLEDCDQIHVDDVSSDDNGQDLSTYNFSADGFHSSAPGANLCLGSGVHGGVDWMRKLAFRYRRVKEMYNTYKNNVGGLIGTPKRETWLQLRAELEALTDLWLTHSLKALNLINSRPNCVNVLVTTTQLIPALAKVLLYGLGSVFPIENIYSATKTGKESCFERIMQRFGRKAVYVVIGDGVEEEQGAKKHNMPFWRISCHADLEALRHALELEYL
# Target sequence (Q15475 whole entry, looked up): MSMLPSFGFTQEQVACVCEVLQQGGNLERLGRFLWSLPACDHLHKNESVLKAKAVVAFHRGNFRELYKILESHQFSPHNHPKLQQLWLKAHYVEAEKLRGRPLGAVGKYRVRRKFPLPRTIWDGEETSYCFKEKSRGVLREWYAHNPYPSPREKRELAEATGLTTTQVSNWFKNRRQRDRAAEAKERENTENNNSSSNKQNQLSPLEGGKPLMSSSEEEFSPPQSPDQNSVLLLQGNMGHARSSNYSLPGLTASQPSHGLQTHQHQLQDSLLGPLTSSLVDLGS
#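 Six1/Eya2 binding was read as AlphaScreen signal after compounds were pinned into GST-Six1 plus His-tagged Eya2 (5X stock 250/500 nM) in pH 8.0 Tris/NaCl/TCEP buffer, beads added, then incubated 1 h, 37 C, dark.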
# * hit, by the source's call; i = inactive; u = inconclusive; x = not tested or not shown; [ ] = another dose, or the depositor's remark. Rows were chosen to be rich in hits. Some 18% of all compounds tested hit in one or more screens of this group. Unless noted, calls follow the shape of the dose curve; as a rule, active = well fitted curve in the direction sought with a large enough effect; inconclusive = small, poorly fitted or top-dose-only effect, or another doubt; inactive = no such curve, though single readings can be large; an effect the other way counts as inactive or inconclusive. % is scaled to controls: 0 for no effect and ±100 for the full control effect.
SMILES,IL-1B inflam inh,CtBP-E1A inh,TDP1 inh,TDP1 cell noCPT,TDP1 cell CPT,Six1-Eya2 blk
CN(C)CCCNC(=O)C(=O)NCC1OCCN1S(=O)(=O)c1cc(F)ccc1F (configuration not stated),9.5,5.3,x,-17.9%,-8.3%,2.4
COc1ccc(S(=O)(=O)NNC(=O)C2Cc3c(ccc4ccccc34)O2)cc1 (configuration not stated),21.6,-1.4,0.0%,20.6µM*,16.4µM*,-3.1
Cc1cc(C)c2c(CC(=O)N(Cc3ccc(Cl)cc3)Cc3ccco3)coc2c1,x,x,3.7%,8.2µM*,u,x
CCOC(=O)C1=C(COc2ccccc2)NC(=O)NC1c1cccc([N+](=O)[O-])c1 (configuration not stated),u,-2.6,x,-9.5%,3.0%,-0.7
N#C/C(C(N)=O)=c1/ccc2c(c1)N1C3=C(CCCC3)CC3CCCCC31N=2 (configuration not stated),-101.8*,-11.1,10.8%,13µM*,14.6µM*,-21.6
Cc1noc(COc2ccc(OCc3nc(C)no3)cc2)n1,29.3,0.8,3.2%,0.6%,-20.3%,-2.5
CN1CCN(CCC(=O)Nc2ccc(Br)cc2)CC1,15.2,x,2.4%,0.6%,-8.6%,0.6
Cc1cc(C)c(C(=O)CC(=O)c2cccnc2)c(C)c1,8.3,-12.5,x,u,u,-6.6
N#CC1=C(SCC(N)=O)NC(=O)CC1c1cccc2ccccc12 (configuration not stated),15.6,5.4,x,-3.8%,-6.6%,-5.6
O=C(NCCc1c[nH]c2ccccc12)C(=O)NCC(c1cccnc1)N1CCN(c2ccccc2)CC1 (configuration not stated),32.1,-12.6,-3.9%,16.4µM*,18.4µM*,-4.6
Cc1c(/C=C/C(=O)c2ccc(Cl)s2)cnn1C,-9.2,3.0,2.2%[56.1 µM],u,-26.6%,-0.6
COc1ccc(OC(=O)N(C)C[C@@H]2OCc3cn(nn3)CCCC(=O)N([C@H](C)CO)C[C@H]2C)cc1,13.9,7.3,x,20.7%,0.9%,1.7
O=C(NCCc1ccc(Cl)cc1)c1cc(-c2ccccc2)n[nH]1,x,x,-2.8%,-12.5%,u,x
CCCSc1ncc(Cl)c(C(=O)Nc2ccc(S(=O)(=O)N(C)c3ccccc3)cc2)n1,x,x,7.4%,20.6µM*,u,x
CCOC(=O)[C@]12CCC=C1N(Cc1ccc(Cl)cc1Cl)C(=O)[C@H](CC(=O)N1CCSCC1)C2,-22.9,-16.5,x,16.4µM*,23.1µM*,-4.4
COc1ccc(N2CCN(C(=O)CSc3c4c(nc5ccc(Cl)cc35)CCCC4)CC2)cc1,x,x,9.3%,14.6µM*,20.6µM*,x
COc1ccccc1N(C(C)=O)C1=C(Cl)C(=O)c2ccccc2C1=O,u,-17.2,x,0.731µM*,0.517µM*,-21.5
O=C(CCc1ccccc1Cl)Nc1cc(S(=O)(=O)N2CCOCC2)ccc1N1CCCC1,-13.1,2.2,x,18.4µM*,14.6µM*,-12.1
O=C(Cc1cccs1)Nc1ccc(Cl)cc1,21.3,8.1,6.5%,u,-20.4%,3.8
O=C(CCN1C(=O)[C@@H]2Cc3ccccc3CN2C1=O)N[C@@H](Cc1ccccc1)C(=O)O,7.9,7.1,x,-0.1%,-12.0%,2.4
Cc1ccc(NC(=O)CSc2nc(-c3ccco3)cc(C(F)(F)F)n2)cc1C,23.9,8.2,4.2%,3.66µM*,2.31µM*,5.5
CC1CCC2=NN(C(=O)c3ccco3)C(O)(C(F)(F)F)C2C1 (configuration not stated),12.3,2.8,-2.4%,-12.3%,-19.1%,-7.5
CC1(C)C(=O)OC(c2cc(Br)ccc2O)C(C)(C)C1=O (configuration not stated),-15.0,-16.1,-2.6%,20.6µM*,u,-5.6
CCc1cc2c(N[C@@H](Cc3ccccc3)C(=O)O)ncnc2s1,26.3,1.8,x,-3.8%,-4.4%,0.3
COc1ccc(S(=O)(=O)NCC(c2ccc(N(C)C)cc2)N2CCc3ccccc32)cc1 (configuration not stated),x,x,11.2%,u,u,x
SMILES,IL-1B inflam inh,CtBP-E1A inh,TDP1 inh,TDP1 cell noCPT,TDP1 cell CPT,Six1-Eya2 blk
COc1cc(=O)[nH]c(SC(C)C(=O)Nc2nc3c(s2)CCCC3)n1 (configuration not stated),34.3,0.0,8.5%,-14.5%,-18.9%,-1.0
COCc1cc(=O)oc2cc(NC(=O)c3ccc(C(C)(C)C)cc3)ccc12,-11.7,1.6,x,14.6µM*,9.2µM*,1.5
Cc1nn(C)c(C)c1CNC(=O)c1cnn2c1NC(c1ccccc1)CC2C(F)(F)F (configuration not stated),-4.3,10.3,8.6%,-20.7%,u,-4.0
COC(=O)c1cccc(C(=O)Nc2ccc(F)cc2)n1,22.0,-1.0,2.0%,0.0%,-7.2%,-1.6
COc1ccccc1/C=C/C(=O)OCCN1CCOCC1,2.1,-0.8,7.2%,-4.6%,-0.1%,6.8
CCC(C)NC(=O)C1CCN(S(=O)(=O)N2CCOCC2)CC1 (configuration not stated),7.9,x,-1.1%,2.4%,-2.1%,1.1
O=C(CN1CCOCC1)NCCC12CC3CC(CC(C3)C1)C2,14.1,3.5,5.7%,u,-22.4%,3.1
CCCCc1ccc(-n2nc3cc(C)c(NC(=O)Cc4ccccc4)cc3n2)cc1,x,x,x,-15.0%,-26.8%,x
CS(=O)(=O)c1nc(-c2ccc(Br)cc2)cc(-c2ccccc2)c1C#N,-58.9*,-5.2,3.6%,2.59µM*,4.11µM*,10.7
CCNC(=S)Nc1cc(OC)c(NC(=O)c2ccco2)cc1OC,-13.3,-0.3,4.8%,-15.6%,0.8%,3.1
COc1ccccc1NS(=O)(=O)c1cccc(C(=O)N2CCN(C/C=C/c3ccccc3)CC2)c1,-0.8,-5.3,6.2%,20.6µM*,20.6µM*,-8.2
Oc1ccc(-c2csc(Nc3ccccn3)n2)cc1,-73.4*,-3.2,9.2%,u,u,-6.0
COc1cc(/C=C/C(C)=NNc2ccccc2)ccc1O,-93.5*,-8.9,x,4.11µM*,3.66µM*,-10.7
Nc1c(C(=O)O)sc2nc(-c3ccc(F)cc3)cc(-c3ccccc3)c12,27.9,x,1.3%,u,-27.8%,-0.9
COc1ccccc1OC(C)C(=O)NCC1(N2CCOCC2)CCCCC1 (configuration not stated),x,x,3.6%,18.4µM*,23.1µM*,x
Nc1cc(Cl)ccc1N1C(=O)CCC1=O,25.8,x,7.6%,5.9%,1.4%,0.6
